Screening results: PubChem BioAssay, several laboratories
eIF4H FP inh – inhibitors of RNA binding by human eIF4H | actives 0.94% (n = 290,000) | Q15056 | inhibition, % at 35 µM | eIF4H fluorescence polarization binding assay;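 note: calls also rest on retests at 20 µM and on dose response follow-up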
PABP FP inh – blocks human PABP binding to poly(A) RNA. actives 1% (n = 290,000). calls only at 35 µM. fluorescence polarization;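 note: calls also rest on retests at 20 µM and on dose response follow-up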
PABP1 MLLE inh – inhibitors of microRNA-mediated deadenylation, human PABP1 MLLE binding; GST-MLLE / FITC-PAM2 fluorescence polarization; actives 0.36% (n = 360,000); P11940; inhibition, % at 20 µM; in the data active = inhibition above about 35%, passing the limit was not always enough
eIF4E 4G PPI – inhibitors of eIF4E and eIF4G interaction in translation initiation | AID 782 | TR-FRET eIF4E-eIF4GI(517-606) binding, 2 h | P63073+Q04637 | actives 0.37% (n = 220,000) | inhibition, % at 21.7 µM;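 active = inhibition above about 30%, limit read from the data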
PERK inhibitor – blocks human PERK kinase. Q9NZJ5. CHO PERK-DD fusion, SEAP luminescence translation reporter. inhibition, % at 5.6 µM. actives 0.17% (n = 220,000);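 active = inhibition above the mean inhibition of all tested compounds plus 3 SD, set separately per screening campaign, cut at about 2.9% in these data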;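 note: PERK kinase domain activated by AP20187 dimerizer at 100 nM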
A number is an active result; – = inactive; ? = inconclusive; · = not tested or not shown; + = active, no number; [ ] = dose if it differs, or a comment. Most compounds without a hit are left out; they make up all but 1.6% or so of the library. Unless noted, the rule behind the calls is not given here.

SMILES	eIF4H FP inh	PABP FP inh	PABP1 MLLE inh	eIF4E 4G PPI	PERK inhibitor
C=CCn1c(C)cc(C(=O)COc2ccc(C)nc2[N+](=O)[O-])c1C	?	–	–	–	–
Cc1ccc(C2C(C#N)=C(N)Oc3c2oc(CO)cc3=O)o1 (centres undefined)	45.3	–	–	–	·
CCC(=O)c1ccc(OCC(=O)NCc2ccccc2CN2CCCC2)cc1	·	·	–	·	·
Cc1cccc(-n2c(O)c(C=Nc3ccccc3-c3n[nH]c(=S)[nH]c3=O)c3ccccc3c2=O)n1	–	–	–	49.8	–
CCCSc1ncnc2sc(C)c(C)c12	–	–	–	–	–
O=S(=O)(c1ccccc1)c1nc(NCc2ccccc2)sc1Cl	–	–	–	–	–
CCOC(=O)/C(C#N)=C1/C=Nc2ccccc2N1	–	–	–	–	–
Cc1ccc(CNC(=O)CSc2nccn(-c3ccc(C)c(F)c3)c2=O)cc1	·	·	41	·	·
CCc1n(CC(O)COC2CCCCC2)c2ccccc2[n+]1C (centres undefined)	–	+	–	–	–
Cc1n[nH]c(=S)n(NC(=O)/C=C/C(=O)Nn2c(=S)[nH]nc(C)c2=O)c1=O	92	+	–	–	–
Clc1nssc1=Nc1ccc(Br)cc1	–	–	–	51.0	–
CCN1CCN(c2nc3c(C)cccn3c(=O)c2/C=C(\C#N)S(=O)(=O)c2ccc(C)cc2)CC1	–	–	–	–	–
CCOC(=O)c1cc2c(=O)n3ccccc3nc2n(Cc2ccccc2)c1=N	–	–	–	–	–
Cc1ccc(NC(=O)CSC2=NCCN2)cc1	–	–	39.3	–	–
CN(C)S(=O)(=O)c1cccc(NC(=O)COC(=O)/C=C/c2ccc(Br)o2)c1	?	+	–	–	–
COc1ccc(C(=O)Nc2ccc3nc4n(c(=O)c3c2)CCCC4)cc1[N+](=O)[O-]	–	+	·	–	–
COCCNc1c2c(nc3ccccc13)CCC2	–	–	–	·	·
Cc1ccc2nc3c(cc(C#N)c(=O)n3-c3nccs3)c(=O)n2c1	98	+	–	–	–
O=C(OCC(=O)N1CCN(C(=O)c2ccco2)CC1)c1cc(-c2ccc(Cl)c(Cl)c2Cl)nc2ccccc12	–	–	–	–	–
Cc1ccc(C)c(NC(=O)CSc2ccc(-c3ccco3)nn2)c1	–	–	–	–	–
CC(C)(C)c1ccc(C(=O)Nc2ccc(N3CCOCC3)cc2)cc1	–	–	–	–	–
Cc1cc(C)c(S(=O)(=O)NCc2ccc3c(c2)cc(C)n3C)c(C)c1	–	–	–	–	–
COc1ccc(/C=C2\C(=O)ON=C2c2ccccc2)cc1	–	–	–	·	·
COc1ccc(Cc2nnc(NC(=O)C3CCCO3)s2)cc1 (centres undefined)	–	–	–	–	–
CCOC(=O)N1CCc2[nH]c3ccc(C)cc3c2C1	–	–	56	–	–
SMILES	eIF4H FP inh	PABP FP inh	PABP1 MLLE inh	eIF4E 4G PPI	PERK inhibitor
COc1ccc(OC)c(N2Cc3cc(C)c(C)cc3C2)c1	105	–	–	–	–
CCc1nnc(NC(=O)Cn2nc(-c3ccccc3OC)ccc2=O)s1	–	–	–	35.8	–
O=C(c1ccco1)N1CCN(Cc2nnnn2C2CCCCC2)CC1	–	–	–	·	·
CCS(=O)(=O)N1CCC(C(=O)NCc2cccnc2)CC1	–	–	–	–	–
Cc1ccc(-n2c(-c3ccco3)nc3nc4ccccc4nc32)cc1F	–	–	–	–	–
CCOC(=O)c1cc2c(=O)n3cccc(C)c3nc2n(C)c1=N	95.9	+	·	–	–
Nc1nc(-c2ccccn2)nc(N)c1Cc1ccc(Cl)cc1Cl	70	–	–	–	–
Cc1c(C#N)c(NC(=O)CCl)n(Cc2cccs2)c1C	73.6	+	–	–	–
O=S1(=O)c2ccc(Br)cc2N2CCC[C@@H]2CN1Cc1ccccc1	·	·	–	·	·
COc1ccc(-c2ccc3c(c2)C2CC3CCN2C(=O)C2CCCCC2)cc1 (centres undefined)	·	·	–	·	·
Cc1ccc(OCC(=O)N/N=C/c2ccc([N+](=O)[O-])o2)cc1	–	–	–	–	–
Fc1cccc(Cl)c1Cn1nnc2c(NCc3ccncc3)ncnc21	–	–	–	–	–
O=C1Cc2cc(S(=O)(=O)NCc3ccc(F)cc3)ccc2N1	·	·	–	·	·
CCOc1cc(C2C3=C(CCCC3=O)NC3=C2C(=O)CCC3)ccc1OCCO	–	–	41	–	–
CC(C)Cc1nnc(NC(=O)CCC(=O)N2CCN(c3ccc(F)cc3)CC2)s1	–	–	–	·	·
Nc1c(C(=O)Nc2ccccc2F)sc2nc(-c3ccco3)ccc12	90.0	+	–	–	–
O=C(NC1CCCCC1)C(c1ccccc1)N(Cc1cccnc1)C(=O)c1csnn1 (centres undefined)	–	–	–	·	·
CCc1nc2c(OCc3ccccc3)cccn2c1N(Cc1ccccc1)C(C)=O	·	·	–	·	·
COc1cc(/C=C/C(=O)OCC(=O)Nc2ccc(S(N)(=O)=O)cc2)ccc1O	52.2	+	–	–	–
Cn1cccc1CC(=O)NNC(=S)Nc1ccc(Cl)cc1Cl	58	+	–	–	–
CC1(C)CC(=O)C2=C(C1)OC(N)=C(C#N)C21CCN(Cc2ccccc2)CC1	?	?	–	–	–
O=C(NC(=S)NNC(=O)c1ccccc1O)c1ccc([N+](=O)[O-])cc1	–	–	41	·	·
S=C(Nc1cccc(Cl)c1Cl)N1CCC2(CC1)OCCO2	–	–	–	91.0	–
Cc1cc(C)n2nc(C(=O)OCC(=O)c3cc(C)n(C)c3C)nc2n1	62.5	–	–	–	–
CCOC(=O)c1sc(=S)n(CC)c1N	–	–	–	–	–
SMILES	eIF4H FP inh	PABP FP inh	PABP1 MLLE inh	eIF4E 4G PPI	PERK inhibitor
CCOC(=O)c1sc2nc3c(cc2c1N)COC(C)(CC)C3 (centres undefined)	–	–	–	–	–
C[C@@H]1CN([C@H](C)CO)C(=O)CCCn2cc(nn2)CO[C@H]1CN(C)C(=O)C1CC1	·	·	–	·	·
CCSc1nc2sc3c(c2c(=O)[nH]1)CCc1ccccc1-3	–	–	–	–	–
Cc1ccc(S(=O)(=O)N2CCN(C(=O)COC(=O)CCCOc3ccccc3)CC2)c(C)c1	·	·	–	·	·
COc1cc(OC)cc(N2CCN(S(=O)(=O)c3ccc(-n4cnnn4)cc3)CC2)c1	–	–	–	·	·
Cc1cccc(-c2nsc(SCC(=O)NCc3ccco3)n2)c1	–	–	–	–	–
CC(C)N1CCN(Cc2ccc(Sc3nncn3C)o2)CC1CCO (centres undefined)	–	–	–	94	–
Cc1noc(NS(=O)(=O)c2ccc(N3Cc4ccccc4C3=O)cc2)c1C	–	–	–	–	3.1
Cc1ccc(-n2nc(-c3ccco3)cc2C(=O)O)cc1	93.8	+	–	–	–
O=C(O)CCc1cc(I)c(Oc2ccc(O)c(I)c2)c(I)c1	65	+	·	–	·
COC(=O)c1cccc(N/C=C(\[N+](=O)[O-])S(=O)(=O)c2ccccc2)c1	–	–	–	·	·
